Screening results as filed in PubChem BioAssay.
Only some compounds are listed: those with a hit (about 21% of all), similar ones and a draw of the others.
Shiga toxin inh: A qHTS for Small Molecule Inhibitors of Shiga Toxin | Vero cells, Shiga toxin protein synthesis inhibition reporter | inhibition, % at 38.7 µM | 9.2% of 290,000 active | AID 2315, 2010; in the data active means inhibition mostly above about 28%, no sharp cut-off; inactive means mostly below about 43%
HCV inh: qHTS Assay for Inhibitors of Hepatitis C Virus (HCV). Huh7.5.1 HCVcc-Cre infection, luciferase reporter, 44 h. Potency, µM (top dose mostly 41.8 µM), actives largely listed as inhibitors. 3.4% of 340,000 active
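Seed cells (1,000/well) for 4 h; treat with compound and infect with HCVcc-Cre, moi about 0.5. Incubate 44 h, then detect luciferase activity.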
CHX counter: Cycloheximide Counterscreen for Small Molecule Inhibitors of Shiga Toxin | 12% of 300,000 active | max response, % | cell reporter, cycloheximide protein synthesis inhibition counterscreen; in the data active means max response mostly above about 13%, no sharp cut-off; inactive means mostly below about 14%; further: read at 38.3 µM for the half of the compounds with a filed dose
HCMV antiviral: qHTS Assay for inhibitors of the human cytomegalovirus (HCMV) | HFF cells, HCMV-luciferase reporter, 72 h; stronger effect = lower value | activity change, negative = inhibition, % at 57.5 µM | 4.5% of 410,000 active; in the data active means activity change below about -60%; inconclusive means no clear call, values can overlap the other calls; inactive means above about -39%
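Two compound doses tested in HFFs infected with HCMV-luciferase, MOI 1 PFU/cell, 72 h at 37C. Lysate luminescence read with OneGlo; data normalized against buffer-only and 10uM Salinomycin inhibitor controls.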
Pf growth 96h: Primary qHTS for delayed death inhibitors of the malarial parasite plastid, 96 hour incubation; P. falciparum luciferase reporter growth, 96 h; Potency, µM (doses to about 28.7 µM), actives largely listed as inhibitors; 6.9% of 320,000 active
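Two-generation exposure (96 h) targets delayed-death phenotype. Reporter parasites carrying integrated firefly luciferase, in red cells at 2% hematocrit and 0.05% parasitemia final, kept at 37 C, 5% CO2; luminescence loss indicates inhibition.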
Pf growth 48h: Primary qHTS for delayed death inhibitors of the malarial parasite plastid, 48 hour incubation; P. falciparum luciferase growth in erythrocytes, 48 h; 5.9% of 310,000 active; AID 504832, 2011; Potency, µM (doses to about 28.7 µM), usual class: inhibitors
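Here the parasites carry a stable luciferase gene and grow inside erythrocytes in Albumax-based RPMI medium with compound for one erythrocytic cycle. Activity is scored as loss of luminescent signal.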
A number is an active result; n = inactive; u = inconclusive; x = no result given; [ ] = dose if it differs, or a comment. Unless noted, the call rests on the fitted dose curve; in most records, active means well fitted inhibition curve with a large enough effect; inconclusive means small, poorly fitted or top-dose-only effect, or another doubt; inactive means no such curve, though single readings can be large or run the other way.

SMILES | Shiga toxin inh | HCV inh | CHX counter | HCMV antiviral | Pf growth 96h | Pf growth 48h
CN1CCN(NC(=O)Nc2ccc(Br)cc2Cl)CC1 | n | n | 16 | n | n | n
C[C@H](CO)N1C[C@H](C)[C@@H](CN(C)C)Oc2c(NC(=O)C3CC3)cccc2C1=O | x | 3.16µM | x | n | x | x
Cc1ccc(NC(=O)NCCCN2CCCC2=O)cc1 | n | n | 14 | n | n | x
Cc1cccn2c(=O)c3cc(C#N)c(=NC(=O)c4ccncc4)n(CCCOC(C)C)c3nc12 | n | n | n | u | 6.57µM | 4.15µM
Cc1cccn2c(=O)c3cc(C#N)c(=NC(=O)c4cccs4)n(CCCOC(C)C)c3nc12 | n | u | n | u | 1.85µM | 1.65µM
CCC(NC(=O)Nc1cc(OC)ccc1OC)c1c(-n2cccc2)sc2c1CCN(CC)C2 (centres undefined) | x | x | x | -73 | x | x
O=C1NC(c2ccccc2)(c2ccccc2)C(=O)N1CNc1ccccn1 | x | x | x | n | x | x
CC(C)(C)OC(=O)N[C@@H](Cc1ccccc1)c1nnc(S(=O)(=O)Cc2cccc(F)c2)o1 | n | u | 21.2 | x | u | u
N#Cc1nc(-c2ccc(F)cc2)oc1NCc1ccco1 | 85.9 | u | 13.0 | n | n | n
CCOC(=O)c1ccccc1NC(=O)COc1ccccc1-c1nnc(-c2ccccc2)o1 | x | x | x | n | x | x
COc1cccc(-n2ccnc2SCC(=O)Nc2ccccc2F)c1 | n | n | n | n | n | u
COc1ccccc1-c1coc2c(CN3CCCC(C)C3)c(O)ccc2c1=O (centres undefined) | n | n | n | n | n | u
O=C1CC(C(=O)N2CCCc3ccccc32)CN1c1ccc(F)cc1 (centres undefined) | 74.7 | n | 24.5 | n | u | n
COC(=O)c1ccc(Cn2c(C)c(C(=O)NCc3ccc(Cl)c(Cl)c3)sc2=O)o1 | x | x | x | n | x | x
NC(=O)c1c(NC(=O)c2ccco2)sc2c1CCC2 | 43.5 | n | 22.3 | n | n | x
CCc1ccc(/C=C\C(=O)N2CCCC2)cc1 | x | n | x | u | x | x
Fc1ccccc1N1CCN(Cc2nc(-c3ccccc3)no2)CC1 | n | n | n | n | x | n
Cc1ccc(S(=O)(=O)N2CCOCC2)cc1C(=O)OCC(=O)NC1CCCC(C)C1C (centres undefined) | x | u | x | n | u | u
CCc1ccc(CNC(=O)C(C)n2ccc3cc(S(=O)(=O)N4CCCCCC4)ccc32)cc1 (centres undefined) | x | x | x | n | x | x
COCCN(C(=O)c1ccccc1Oc1ccccc1)c1c(N)n(CC(C)C)c(=O)[nH]c1=O | x | n | x | n | n | n
Cc1ccccc1C(=O)N(C)[C@H]1C[C@H]2c3[nH]c4ccccc4c3CCN2C[C@H]1[C@H](C)O | x | x | x | n | x | x
COc1ccc(CNC(=O)Nc2ccccc2)cc1 | 65.3 | n | 45.3 | n | n | n
Cc1ccc(C2N=C(N)Nc3nc(=O)c4ccccc4n32)cc1 (centres undefined) | n | n | n | n | 9.3µM | u
O=C(Nc1sc2c(c1C(=O)O)CCCCC2)c1ccco1 | n | n | 32.6 | n | n | n
Cc1cccc(-n2c(O)c(C)c(=O)[nH]c2=S)c1 | n | n | n | u | n | u
SMILES | Shiga toxin inh | HCV inh | CHX counter | HCMV antiviral | Pf growth 96h | Pf growth 48h
CCc1cc(-c2nnn(CCC3COCCO3)c2CC)ccc1-c1cn(CCc2c[nH]c3ccccc23)nn1 (centres undefined) | x | x | x | -80 | x | x
CCOc1ccc(C(=O)Nc2ccc3oc(-c4cccnc4)nc3c2)cc1 | x | x | x | n | x | x
COc1cc(CNc2ccc3[nH]c(=O)[nH]c3c2)cc(Br)c1OCC(=O)NC(C)(C)C | n | u | n | -70.7 | u | x
CNc1ncc(C(=O)c2ccc(Br)cc2)s1 | 81 | n | 44 | n | n | n
COc1ccc(-n2ccnc2SCC(=O)Nc2ccc(F)cc2F)cc1 | x | x | x | -91 | x | x
COc1ccc(S(=O)(=O)NCCc2sc3nc(-c4ccc(C)cc4)nn3c2C)cc1C | x | x | x | -93.5 | x | x
c1ccc(OCc2nc(-c3ccncc3)no2)cc1 | 109.9 | n | 49.6 | n | 11.7µM | n
CCN(C(=O)c1cc2c(=O)n(CC)c3ccccc3c2s1)c1cccc(C(F)(F)F)c1 | x | x | x | n | x | x
O=S(=O)(c1ccc(-c2n[nH]c(=S)o2)cc1)N1CCCCC1 | n | n | n | n | n | n
O=C(Nc1ccc2c(c1)OCO2)Oc1ccccc1 | 75.6 | n | 38.5 | n | n | n
Cc1ccc(CNC(=O)C2CCN(c3nc(C)cc(C)n3)CC2)cc1 | x | n | x | n | x | x
CN(C)C1=NC[C@H](Cc2ccccc2)N1CCCCc1ccccc1 | x | u | x | n | u | 13.1µM
